# Reference: publication PMC11006913
# Key:
# Test in all cases: PBM; 200 nM protein, PBS
# Details in all cases: dsDNA, one strand shown
# ALX1 [1] = target: ALX1 (Homo sapiens, UniProt Q15699 118-204, L144V)
# ALX1 [2] = target: ALX1 (Homo sapiens, UniProt Q15699 118-204, L144R)
# VAX1 [3] = target: VAX1 (Homo sapiens, UniProt Q5SQQ9 86-172)
# VAX1 [4] = target: VAX1 (Homo sapiens, UniProt Q5SQQ9 86-172, T142I)
# ALX1 [5] = target: ALX1 (Homo sapiens, UniProt Q15699 118-204)
# VAX1 [6] = target: VAX1 (Homo sapiens, UniProt Q5SQQ9 86-172, K157R)
# PITX2 = PITX2 (Homo sapiens, UniProt Q99697 72-157)
# HOXC10 = HOXC10 (Homo sapiens, UniProt Q9NYD6 254-340, K271E)
# HOXC9 = HOXC9 (Homo sapiens, UniProt P31274 178-260, R222W)
# SHOX [7] = target: SHOX (Homo sapiens, UniProt O15266 103-189)
# SHOX [8] = target: SHOX (Homo sapiens, UniProt O15266 103-189, R173C)
# CRX [9] = target: CRX (Homo sapiens, UniProt O43186 26-111, R41L)
# CRX [10] = target: CRX (Homo sapiens, UniProt O43186 26-111)
# CRX (Homo sapiens, UniProt O43186 26-111), sequence (O43186 26-111): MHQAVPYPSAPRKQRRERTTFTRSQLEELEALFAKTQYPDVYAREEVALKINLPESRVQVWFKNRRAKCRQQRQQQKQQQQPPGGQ
# VAX1 (Homo sapiens, UniProt Q5SQQ9 86-172), sequence (Q5SQQ9 86-172): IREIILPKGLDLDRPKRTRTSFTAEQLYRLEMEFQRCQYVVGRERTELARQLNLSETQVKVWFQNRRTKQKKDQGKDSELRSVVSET
# VAX1 (Homo sapiens, UniProt Q5SQQ9 86-172, T142I), sequence (Q5SQQ9 86-172 T142I): as the sequence (Q5SQQ9 86-172) above, with T57I counted along it
# SHOX (Homo sapiens, UniProt O15266 103-189), sequence (O15266 103-189): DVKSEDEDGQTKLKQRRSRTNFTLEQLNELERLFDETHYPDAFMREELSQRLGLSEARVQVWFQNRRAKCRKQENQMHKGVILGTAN
# SHOX (Homo sapiens, UniProt O15266 103-189, R173C), sequence (O15266 103-189 R173C): as the sequence (O15266 103-189) above, with R71C counted along it
# VAX1 (Homo sapiens, UniProt Q5SQQ9 86-172, K157R), sequence (Q5SQQ9 86-172 K157R): as the sequence (Q5SQQ9 86-172) above, with K72R counted along it
# HOXC10, sequence (Q9NYD6 254-340 K271E): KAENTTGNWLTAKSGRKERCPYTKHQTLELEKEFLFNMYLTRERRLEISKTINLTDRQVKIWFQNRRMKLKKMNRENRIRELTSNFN
# ALX1 (Homo sapiens, UniProt Q15699 118-204, L144R), sequence (Q15699 118-204 L144R): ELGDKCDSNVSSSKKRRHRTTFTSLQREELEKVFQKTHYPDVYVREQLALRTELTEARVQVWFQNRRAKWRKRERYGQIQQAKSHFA
# ALX1 (Homo sapiens, UniProt Q15699 118-204, L144V), sequence (Q15699 118-204 L144V): as the sequence (Q15699 118-204 L144R) above, with R27V counted along it
# CRX (Homo sapiens, UniProt O43186 26-111, R41L), sequence (O43186 26-111 R41L): as the sequence (O43186 26-111) above, with R16L counted along it
# ALX1 (Homo sapiens, UniProt Q15699 118-204), sequence (Q15699 118-204): as the sequence (Q15699 118-204 L144R) above, with R27L counted along it
# HOXC9, sequence (P31274 178-260 R222W): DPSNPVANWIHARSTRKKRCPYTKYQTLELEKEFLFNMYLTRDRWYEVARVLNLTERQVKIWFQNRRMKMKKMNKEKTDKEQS
sequence,measurement,setting,value
CAGCCGCG,binding signal,ALX1 [1],"6.48 upbm affinity estimate (log intensity, higher = more binding, comparable within an allelic series)"
same,binding signal,ALX1 [2],"6.44 upbm affinity estimate (log intensity, higher = more binding, comparable within an allelic series)"
same,binding signal,VAX1 [3],"7 upbm affinity estimate (log intensity, higher = more binding, comparable within an allelic series)"
same,binding signal,VAX1 [4],"7.24 upbm affinity estimate (log intensity, higher = more binding, comparable within an allelic series)"
same,binding signal,ALX1 [5],"6.47 upbm affinity estimate (log intensity, higher = more binding, comparable within an allelic series)"
same,binding signal,VAX1 [6],"7.13 upbm affinity estimate (log intensity, higher = more binding, comparable within an allelic series)"
TATTAGGA,binding signal,PITX2,"9.87 upbm affinity estimate (log intensity, higher = more binding, comparable within an allelic series)"
AGTTTATG,binding signal,HOXC10,"11.1 upbm affinity estimate (log intensity, higher = more binding, comparable within an allelic series)"
GGACGTCC,binding signal,VAX1 [3],"7.88 upbm affinity estimate (log intensity, higher = more binding, comparable within an allelic series)"
same,binding signal,VAX1 [4],"7.46 upbm affinity estimate (log intensity, higher = more binding, comparable within an allelic series)"
same,binding signal,VAX1 [6],"7.64 upbm affinity estimate (log intensity, higher = more binding, comparable within an allelic series)"
ATATTAAA,binding signal,HOXC9,"11.1 upbm affinity estimate (log intensity, higher = more binding, comparable within an allelic series)"
CTTGGCCC,binding signal,SHOX [7],"7.14 upbm affinity estimate (log intensity, higher = more binding, comparable within an allelic series)"
same,binding signal,SHOX [8],"7.2 upbm affinity estimate (log intensity, higher = more binding, comparable within an allelic series)"
CCCACTCG,binding signal,SHOX [7],"7.04 upbm affinity estimate (log intensity, higher = more binding, comparable within an allelic series)"
same,binding signal,SHOX [8],"7.12 upbm affinity estimate (log intensity, higher = more binding, comparable within an allelic series)"
GAACGCGC,binding signal,SHOX [7],"7.22 upbm affinity estimate (log intensity, higher = more binding, comparable within an allelic series)"
same,binding signal,SHOX [8],"7.23 upbm affinity estimate (log intensity, higher = more binding, comparable within an allelic series)"
CCTGAGAG,binding signal,SHOX [7],"7.19 upbm affinity estimate (log intensity, higher = more binding, comparable within an allelic series)"
same,binding signal,SHOX [8],"7.25 upbm affinity estimate (log intensity, higher = more binding, comparable within an allelic series)"
CCGGATGC,binding signal,SHOX [7],"6.64 upbm affinity estimate (log intensity, higher = more binding, comparable within an allelic series)"
same,binding signal,SHOX [8],"7.08 upbm affinity estimate (log intensity, higher = more binding, comparable within an allelic series)"
same,binding signal,VAX1 [3],"6.72 upbm affinity estimate (log intensity, higher = more binding, comparable within an allelic series)"
same,binding signal,VAX1 [4],"6.89 upbm affinity estimate (log intensity, higher = more binding, comparable within an allelic series)"
same,binding signal,VAX1 [6],"6.77 upbm affinity estimate (log intensity, higher = more binding, comparable within an allelic series)"
GCGTTAAA,binding signal,SHOX [7],"8.14 upbm affinity estimate (log intensity, higher = more binding, comparable within an allelic series)"
same,binding signal,SHOX [8],"7.56 upbm affinity estimate (log intensity, higher = more binding, comparable within an allelic series)"
GCTAATAC,binding signal,SHOX [7],"9.1 upbm affinity estimate (log intensity, higher = more binding, comparable within an allelic series)"
same,binding signal,CRX [9],"10.9 upbm affinity estimate (log intensity, higher = more binding, comparable within an allelic series)"
AGGGAAAC,binding signal,SHOX [7],"7.15 upbm affinity estimate (log intensity, higher = more binding, comparable within an allelic series)"
same,binding signal,SHOX [8],"7.22 upbm affinity estimate (log intensity, higher = more binding, comparable within an allelic series)"
AATTCTGA,binding signal,CRX [10],"10 upbm affinity estimate (log intensity, higher = more binding, comparable within an allelic series)"
CGGTTGCC,binding signal,SHOX [7],"7.18 upbm affinity estimate (log intensity, higher = more binding, comparable within an allelic series)"
same,binding signal,SHOX [8],"7.25 upbm affinity estimate (log intensity, higher = more binding, comparable within an allelic series)"
AGGTCCCC,binding signal,SHOX [7],"7.19 upbm affinity estimate (log intensity, higher = more binding, comparable within an allelic series)"
same,binding signal,SHOX [8],"7.17 upbm affinity estimate (log intensity, higher = more binding, comparable within an allelic series)"
CCAAGGAG,binding signal,SHOX [7],"7.32 upbm affinity estimate (log intensity, higher = more binding, comparable within an allelic series)"
same,binding signal,SHOX [8],"7.21 upbm affinity estimate (log intensity, higher = more binding, comparable within an allelic series)"
CGAGCGCA,binding signal,SHOX [7],"7.22 upbm affinity estimate (log intensity, higher = more binding, comparable within an allelic series)"
same,binding signal,SHOX [8],"7.31 upbm affinity estimate (log intensity, higher = more binding, comparable within an allelic series)"
CCTCGGAG,binding signal,SHOX [7],"7.14 upbm affinity estimate (log intensity, higher = more binding, comparable within an allelic series)"
same,binding signal,SHOX [8],"7.17 upbm affinity estimate (log intensity, higher = more binding, comparable within an allelic series)"
AGGGTCGG,binding signal,SHOX [7],"7.15 upbm affinity estimate (log intensity, higher = more binding, comparable within an allelic series)"
same,binding signal,SHOX [8],"7.14 upbm affinity estimate (log intensity, higher = more binding, comparable within an allelic series)"
GCATTACC,binding signal,SHOX [7],"8.63 upbm affinity estimate (log intensity, higher = more binding, comparable within an allelic series)"
same,binding signal,SHOX [8],"7.62 upbm affinity estimate (log intensity, higher = more binding, comparable within an allelic series)"
GCCAGGGA,binding signal,SHOX [7],"7.22 upbm affinity estimate (log intensity, higher = more binding, comparable within an allelic series)"
same,binding signal,SHOX [8],"7.13 upbm affinity estimate (log intensity, higher = more binding, comparable within an allelic series)"
CCGGCGTC,binding signal,SHOX [7],"7.01 upbm affinity estimate (log intensity, higher = more binding, comparable within an allelic series)"
same,binding signal,SHOX [8],"7.17 upbm affinity estimate (log intensity, higher = more binding, comparable within an allelic series)"
